PAFAH1B3 inh: PAFAH1B3 enzyme inhibitors, primary screen, biochemical, fluorescence polarization, human; Platelet-activating factor acetylhydrolase IB subunit alpha1 (Homo sapiens), Q15102; recombinant PAFAH1B3, FP-rhodamine probe; inhibition, % at 3.39 µM; 340,000 compounds, 0.28% hits; AID 492972, 2010;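 active means inhibition above the screen-wide average of all tested compounds plus 3 SD, cut at about 25% in these data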;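 further: 0% = enzyme with DMSO only and 100% = wells lacking PAFAH1B3 protein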
eLon inh: inhibitors of E. coli Lon protease, primary screen, biochemical, fluorescence polarization | P0A9M0 | purified E. coli Lon protease | inhibition, % at 7.94 µM | 360,000 compounds, 0.42% hits; in the data active means inhibition above about 13%, passing the limit was not always enough;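 further: 0% = enzyme with probe and DMSO and 100% = no enzyme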
Target sequence (P0A9M0 whole entry, looked up): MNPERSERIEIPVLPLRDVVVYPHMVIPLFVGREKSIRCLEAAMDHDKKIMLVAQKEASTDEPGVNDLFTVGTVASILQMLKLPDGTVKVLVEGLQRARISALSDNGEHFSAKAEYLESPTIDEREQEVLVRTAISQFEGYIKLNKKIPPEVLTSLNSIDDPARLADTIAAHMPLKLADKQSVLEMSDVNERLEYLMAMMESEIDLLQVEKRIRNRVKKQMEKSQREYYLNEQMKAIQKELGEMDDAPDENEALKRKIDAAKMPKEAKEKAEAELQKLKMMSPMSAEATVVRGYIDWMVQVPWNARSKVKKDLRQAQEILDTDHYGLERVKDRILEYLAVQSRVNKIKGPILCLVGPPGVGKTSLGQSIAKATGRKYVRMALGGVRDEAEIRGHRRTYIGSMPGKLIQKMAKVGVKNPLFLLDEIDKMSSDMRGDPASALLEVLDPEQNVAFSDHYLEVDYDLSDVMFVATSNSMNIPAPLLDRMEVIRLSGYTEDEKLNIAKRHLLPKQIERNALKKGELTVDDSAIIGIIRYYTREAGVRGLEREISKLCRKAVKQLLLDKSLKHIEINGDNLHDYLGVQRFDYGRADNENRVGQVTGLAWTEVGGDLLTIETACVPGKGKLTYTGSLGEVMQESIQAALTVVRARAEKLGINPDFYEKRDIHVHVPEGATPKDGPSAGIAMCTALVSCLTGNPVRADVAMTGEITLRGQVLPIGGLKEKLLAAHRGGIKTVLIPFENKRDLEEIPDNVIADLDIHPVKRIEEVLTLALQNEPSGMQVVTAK
Rin1 Abl inh: inhibitors of Rin1-Abl protein binding, primary screen, biochemical, TR-FRET | Tyrosine-protein kinase ABL1 (Homo sapiens) + Ras and Rab interactor 1 (Homo sapiens), … | inhibition, % at 7.35 µM | 360,000 compounds, 0.4% hits | AID 588664, 2011; in the data active means inhibition above about 5%, passing the limit was not always enough
PAFAH1B2 FP inh: PAFAH1B2 enzyme inhibitors, primary screen, biochemical, fluorescence polarization, human. Platelet-activating factor acetylhydrolase IB subunit alpha2 (Homo sapiens), P68402. recombinant PAFAH1B2, FP-rhodamine activity probe. 340,000 compounds, 1.2% hits. inhibition, % at 3.39 µM;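 active means inhibition above the mean of all tested compounds plus 3 SD, cut at about 24% in these data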;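 further: 0% = enzyme with DMSO and 100% = wells lacking PAFAH1B2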
PAFAH2 inh: PAFAH2 enzyme inhibitors, primary screen, biochemical, fluorescence polarization, human | 340,000 compounds, 0.99% hits | recombinant PAFAH2, FP-rhodamine activity probe | Platelet-activating factor acetylhydrolase 2, cytoplasmic (Homo sapiens), Q99487 | AID 492956, 2010 | inhibition, % at 3.39 µM;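 active means inhibition above the mean over all tested compounds plus 3 SD, cut at about 30% in these data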;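 further: inhibitors block probe labeling of enzyme so polarization drops; 0% = enzyme with DMSO and 100% = wells lacking PAFAH2 protein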
pPAFAH FP inh: pPAFAH enzyme inhibitors, primary screen, biochemical, fluorescence polarization, human; inhibition, % at 3.39 µM; AID 463082, 2010; recombinant pPAFAH, FP-rhodamine probe fluorescence polarization; Platelet-activating factor acetylhydrolase (Homo sapiens), Q13093; 330,000 compounds, 1.5% hits;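 active means inhibition above the mean inhibition across the screen plus 3 SD, cut at about 25% in these data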;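 further: inhibitors block binding of the rhodamine activity-based probe so polarization drops; 0% = enzyme with DMSO and 100% = wells lacking pPAFAH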
eLon confirm: E. coli Lon protease inhibitor retest, confirmation, biochemical, fluorescence polarization | shares compounds with eLon inh | purified E. coli Lon | inhibition, % at 7.94 µM | 1,400 compounds, 31% hits | AID 602230, 2012; in the data active means inhibition above about 16%;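 further: 0% = enzyme with probe and DMSO and 100% = no enzyme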
* = called active by the depositor; · = no result shown. An excerpt weighted towards active compounds, which were near 3.1% of everything screened.

SMILES	PAFAH1B3 inh	eLon inh	Rin1 Abl inh	PAFAH1B2 FP inh	PAFAH2 inh	pPAFAH FP inh	eLon confirm
CC(=O)NC(c1ccccc1)c1nc(-c2ccccc2)cs1 (configuration not stated)	·	-7	-4	·	·	·	·
CC(C)Cc1csc(NC(=O)c2ccccc2Cl)c1C(=O)O	2	10	2	2	5	0	·
Cc1ccccc1C(C)NS(=O)(=O)c1ccc2c(c1)OCCO2 (configuration not stated)	14	5	2	5	2	-1	·
Cc1cccc(S(=O)(=O)N2CN(Cc3ccco3)c3nc4ccccc4nc32)c1	18	59*	-3	10	13	14	-13
CCCCn1c(N)c(N(CCC(C)C)C(=O)C2=COCCO2)c(=O)[nH]c1=O	5	36*	2	0	4	-1	5
COc1ccc(N2C(=O)C3CCCN3C2c2ccccc2)cc1 (configuration not stated)	8	16*	-1	5	-1	-2	-8
CC(NC(=O)c1cc2ccccc2oc1=O)c1ccccc1 (configuration not stated)	10	0	-1	7	13	2	·
Cc1ccc(C(=O)NN2C(=O)CSC2=S)cc1	4	-5	-3	3	5	-1	·
C=CCOc1ccccc1CNc1ccc2[nH]c(=O)[nH]c2c1	0	25*	2	10	7	6	-3
CCCCn1c(SCC(=O)Nc2cc(C)on2)nnc1-c1ccco1	-3	14*	-1	5	2	-1	-3
CC1CC=C2C(C#N)=C(N)C(C#N)(C#N)C(c3cccs3)C2C1 (configuration not stated)	-1	42*	1	5	1	8	16*
CCC(=O)NCCn1ccc2ccccc21	-5	-5	-2	7	5	-8	·
COc1ccc(-n2c(C)cc(C(=O)Cn3nc(C(=O)O)c4ccccc4c3=O)c2C)cc1	6	-11	0	7	-3	-1	·
Cc1ccc2nc(N3CCN(C)CC3)c(C=O)c(=O)n2c1	9	64*	3	3	4	8	-1
COC(=O)CCNC(=O)Cc1ccc(S(=O)(=O)N2CCCCC2)s1	-5	-10	0	5	8	·	·
CC(C)[C@H](NC(=O)OCc1ccccc1)C(=O)NC(C=O)Cc1ccccc1 (some centres not stated)	1	55*	0	6	1	0	59*
C#CCN1c2ccccc2Sc2cccnc21	15	165*	-12	10	7	10	21*
O=C1c2ccccc2S(=O)(=O)N1CC(O)Cn1ccc2ccccc21 (configuration not stated)	-11	112*	-1	5	-10	3	45*
CCN(CC)S(=O)(=O)c1ccc(C(=O)NCc2cccs2)cc1	7	19*	-3	0	0	-1	1
CS(=O)(=O)c1sc2nc(-c3cccs3)cc(-c3ccccc3)c2c1N	-11	20*	-4	-13	-9	23	-23
CC1(C)CC(=O)C2=C(C1)Oc1ncn3nc(-c4cccnc4)nc3c1C2c1ccccc1 (configuration not stated)	9	-6	-1	4	0	·	·
Cc1cc(NC(=O)CSCC(=O)Nc2cc(C(F)(F)F)ccc2N2CCCC2)no1	-6	-9	1	5	8	2	·
COc1cc(OC)c(C(=O)NC23CC4CC(CC(C4)C2)C3)cc1OC	8	-5	-1	8	1	6	·
CCCNC(=O)C1(C)CCCN(C(=O)c2cccc(Cl)c2)C1 (configuration not stated)	·	6	-1	·	·	·	·
COc1c(Br)cc(/C=N/n2c(-c3ccccc3)n[nH]c2=S)c(O)c1Br	4	19*	3	4	16	22	-11
SMILES	PAFAH1B3 inh	eLon inh	Rin1 Abl inh	PAFAH1B2 FP inh	PAFAH2 inh	pPAFAH FP inh	eLon confirm
COc1ccc(C(=O)N=S2CCN(C(=O)c3ccc(Cl)cc3)CC2)cc1	·	103*	1	·	·	-10	12
COc1ccc(C2C3=C(CC(C)(C)CC3=O)Oc3ncn4nc(-c5ccccc5)nc4c32)cc1 (configuration not stated)	8	26*	-1	2	-3	·	-5
O=C(C[C@H]1C/C=C\CC[C@H](Cc2ccc(F)cc2)C(=O)OC[C@H]2CCCN2C1=O)N[C@@H](CO)Cc1ccccc1	-2	40*	0	7	23	27*	5
CCCCC1OC23CCCCC2C(C#N)(C#N)C1(C#N)C(=N)O3 (configuration not stated)	36*	26*	-2	30*	41*	17	4
O=C(NCCN1CCOCC1)c1cc(S(=O)(=O)NCCCN2CCCC2=O)ccc1Cl	16	40*	2	3	6	0	10
COc1cc(/C=C/CN2CCC(C(=O)NC(c3ccc(F)cc3)c3ccc4ccccc4n3)CC2)ccc1OC(C)=O (configuration not stated)	·	26*	-1	·	·	·	1
Cc1ccc(NC(=S)NCCSc2ccc(Cl)cc2)c(C)c1	3	-11	0	15	-3	0	·
COc1ccc(C2CC(c3ccccc3)=NN2C(=O)CCCC(=O)O)cc1 (configuration not stated)	8	-7	2	3	2	10	·
Cc1cc(C(=O)N/N=C2\CCCC(=O)C2)c(C)o1	5	-6	2	1	-4	·	·
Cc1ccc(O)c(NC(=O)CSc2n[nH]c(-c3ccccc3)n2)c1	3	-1	0	4	6	8	·
O=S1(=O)CCOC[C@H](Cc2ccccc2)N1Cc1cccc(Cl)c1	2	-10	4	18	-3	0	·
COc1ccc(Cl)cc1NC(=O)COC(=O)Cc1cc(OC)c(OC)c(OC)c1	6	-5	2	3	-1	4	·
CNc1cccc2c1C(=O)c1ccccc1C2=O	-2	50*	-8	4	13	4	41*
CN1CCCc2cc3c(C(F)(F)F)cc(=O)oc3nc21	1	27*	1	3	2	4	103*
Cc1ccc(-n2c(SCC(=O)NC3CCS(=O)(=O)C3)nc3ccccc3c2=O)cc1C (configuration not stated)	-2	-5	2	-3	-2	5	·
CN(CC(=O)Nc1ccc(Cl)c(C(F)(F)F)c1)C(=O)CCNC(=O)c1ccco1	5	4	1	10	4	9	·
CN(C)S(=O)(=O)c1ccc(Cl)c(NC(=O)CN2C(=O)NC(C)(C3CC3)C2=O)c1 (configuration not stated)	9	3	0	3	7	-3	·

Screens (PubChem BioAssay)
